In test [1] the target is Cytochrome P450 3A4 (Homo sapiens) (UniProt P08684). Briefly: qHTS Assay for Activators of Cytochrome P450 3A4 (AID 885). Further: nearly all actives have a fitted effect of over 65% in size. The gist of the method: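 CYP3A4 activity: Luciferin-PPXE O-dealkylation, 25uM substrate, 200mM KPO4, RT throughout. Read-out is luciferase luminescence; higher values reflect activation.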
A general note: In qHTS, concentration-response curves come from the screen itself.

The target of test [2] is Cytochrome P450 2D6 (Homo sapiens) (UniProt P10635). Briefly: qHTS Assay for Inhibitors and Substrates of Cytochrome P450 2D6 (AID 891).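 Further: luciferin methyl ether substrate demethylated by CYP2D6 with NADPH regeneration; on the % scale 0 is the no-effect control and ±100 the full control effect; nearly all actives have a fitted effect of over 60% in size.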 The method, boiled down:
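Luminescent read-out of luciferin formed by 5 nM human CYP2D6 demethylating 30 uM Luciferin-ME EGE (Km level) over 60 min at room temperature after NADPH regeneration addition. Data normalized to full inhibition by 1.43 uM quinidine.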

Test [3] is described as follows: Confirmation and Secondary Assay for Modulators of Hemoglobin Beta Chain Splicing at IVS2 654 locus (AID 910).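 Further: HeLa cells stably carrying EGFP split by mutant beta-globin IVS2-654 intron; % of control where 0% means no effect.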 The method, boiled down:
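HeLa cells stably expressing EGFP interrupted by β-globin IVS2-654 intron, seeded overnight in Opti-MEM/2% FCS, then treated 2 days at 37 °C. Restored splicing read as total peak GFP intensity per well by laser scanning cytometry (488 nm excitation, 500–520 nm emission); 500 nM antisense PNA as control.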

Test [4] in a line: Confirmation and Secondary Assay for Modulators of Hemoglobin Beta Chain Splicing at IVS2 705 locus (AID 930).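 Further: HeLa cells stably expressing the EGFP-705 splicing reporter; GFP fluorescence per well restored by corrected splicing of the IVS2-705 intron in EGFP; % of control where 0% means no effect.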 The gist of the method:
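Splice-correction reporter: EGFP cDNA split by beta-globin intron 2 bearing the 705 mutation, stably in HeLa. Compound incubation 2 days, 37C; fluorescent objects 5-250 µm summed per well.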

For test [5], the target named is Cytochrome P450 2C9 (Homo sapiens) (UniProt P11712). Briefly: qHTS Assay for Inhibitors and Substrates of Cytochrome P450 2C9 (AID 883). Further: on the % scale 0 is the no-effect control and ±100 the full control effect; nearly all actives have a fitted effect of over 60% in size. The gist of the method:
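Human CYP2C9 (10nM) with Luciferin-H at 100uM (its KM) in 25mM KPO4; compound preincubated 10 min at 37C, then NADPH regeneration for 60 min at 37C. Luciferin read by luminescence after detection reagent; normalized to 57uM sulphaphenazole as full inhibition.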

Test [6] concerns the target ATP-dependent 6-phosphofructokinase (Trypanosoma brucei brucei) (UniProt O15648). Kind of test: qHTS Assay to Find Inhibitors of T. brucei phosphofructokinase: hit validation (AID 492961).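 Further: luminescence reports ADP formed as PFK phosphorylates fructose-6-phosphate with ATP; on the % scale 0 is the no-effect control and ±100 the full control effect.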 The gist of the method: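 Compounds titrated; %activity normalized to 0x and 1x enzyme controls, curve-fitted. Readout: ADP-Glo luminescence after 45 min room-temperature reaction of 1.25 nM PFK, 0.1 mM ATP, 0.5 mM F6P, pH 8.0.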

The next test concerns 7G8. Kind of test: qHTS profiling for inhibitors of Plasmodium falciparum proliferation (AID 504749). Further: nearly all actives have a fitted effect of over 60% in size. Further: potency means the concentration at half of the fitted maximal effect. The following applies: P. falciparum in erythrocytes, SYBR Green DNA, 72 h; series mostly up to 12.8 µM. The gist of the method: (§1)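 Each compound contacts P. falciparum-infected red blood cells for 72 h at 37 C; lysis buffer (Tris, EDTA, saponin, Triton X, SYBR Green I) is added and fluorescence measured next morning; values normalized to controls.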

For another test, the system named is CP335. Described as above. The following applies: P. falciparum in erythrocytes, SYBR Green DNA, 72 h; series mostly up to 12.8 µM. The method, boiled down: as §1
A further test deals with DIV17. The description is as above. Conditions: P. falciparum in erythrocytes, SYBR Green DNA, 72 h; series mostly up to 12.8 µM. The gist of the method: as §1
For another test, the system named is GB4. Described as above. The following applies: P. falciparum in erythrocytes, SYBR Green DNA, 72 h; series mostly up to 12.8 µM. The gist of the method: as §1
The next test has as its system DFO2036. The test is described as above. The following applies: P. falciparum in erythrocytes, SYBR Green DNA, 72 h; series mostly up to 12.8 µM. The method, boiled down: as §1
Another test deals with P93_24. Described as above. Conditions: P. falciparum in erythrocytes, SYBR Green DNA, 72 h; series mostly up to 12.8 µM. The gist of the method: as §1
The test system of the next test is AA1029. The test is described as above. The following applies: P. falciparum in erythrocytes, SYBR Green DNA, 72 h; series mostly up to 12.8 µM. The gist of the method: as §1
In the next test the test system is CP194. The description is as above. The following applies: P. falciparum in erythrocytes, SYBR Green DNA, 72 h; series mostly up to 12.8 µM. The gist of the method: as §1
For a further test, the system named is CP203. The test is described as above. Conditions: P. falciparum in erythrocytes, SYBR Green DNA, 72 h; series mostly up to 12.8 µM. The gist of the method:
as §1

For a further test, the system named is CP211. The test is described as above. The following applies: P. falciparum in erythrocytes, SYBR Green DNA, 72 h; series mostly up to 12.8 µM. The gist of the method:
as §1

Another test concerns CP215. Described as above. Conditions: P. falciparum in erythrocytes, SYBR Green DNA, 72 h; series mostly up to 12.8 µM. The gist of the method:
as §1

A further test deals with PC26. Described as above. The following applies: P. falciparum in erythrocytes, SYBR Green DNA, 72 h; series mostly up to 12.8 µM. The gist of the method:
as §1

The next test has as its system TAB109. Described as above. Conditions: P. falciparum in erythrocytes, SYBR Green DNA, 72 h; series mostly up to 12.8 µM. The method, boiled down:
as §1

The structures appear in SMILES notation. A number with no mark means an inactive call. Inconclusive results are not listed. Activity calls are given as the source filed them. The call rests on the fitted dose curve; in most records, active means well fitted curve in the direction sought with a large enough effect; inconclusive means small, poorly fitted or top-dose-only effect, or another doubt; inactive means no such curve, though single readings can be large; an effect the other way counts as inactive or inconclusive.

Chain of ATP-dependent 6-phosphofructokinase (Trypanosoma brucei brucei) (O15648 whole entry, looked up): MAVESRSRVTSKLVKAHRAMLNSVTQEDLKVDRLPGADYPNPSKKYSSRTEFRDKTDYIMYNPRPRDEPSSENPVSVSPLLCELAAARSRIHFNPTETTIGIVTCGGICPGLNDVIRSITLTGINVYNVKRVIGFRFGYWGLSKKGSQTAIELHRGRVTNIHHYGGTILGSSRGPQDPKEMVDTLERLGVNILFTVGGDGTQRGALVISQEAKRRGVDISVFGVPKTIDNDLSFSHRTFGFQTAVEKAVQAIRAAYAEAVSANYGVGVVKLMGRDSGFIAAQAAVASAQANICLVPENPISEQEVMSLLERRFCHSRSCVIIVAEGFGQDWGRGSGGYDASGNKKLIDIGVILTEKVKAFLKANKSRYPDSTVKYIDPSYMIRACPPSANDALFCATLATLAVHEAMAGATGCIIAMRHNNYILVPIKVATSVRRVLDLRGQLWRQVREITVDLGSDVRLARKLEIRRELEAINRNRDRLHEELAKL
Chain of Cytochrome P450 3A4 (Homo sapiens) (P08684 whole entry, looked up): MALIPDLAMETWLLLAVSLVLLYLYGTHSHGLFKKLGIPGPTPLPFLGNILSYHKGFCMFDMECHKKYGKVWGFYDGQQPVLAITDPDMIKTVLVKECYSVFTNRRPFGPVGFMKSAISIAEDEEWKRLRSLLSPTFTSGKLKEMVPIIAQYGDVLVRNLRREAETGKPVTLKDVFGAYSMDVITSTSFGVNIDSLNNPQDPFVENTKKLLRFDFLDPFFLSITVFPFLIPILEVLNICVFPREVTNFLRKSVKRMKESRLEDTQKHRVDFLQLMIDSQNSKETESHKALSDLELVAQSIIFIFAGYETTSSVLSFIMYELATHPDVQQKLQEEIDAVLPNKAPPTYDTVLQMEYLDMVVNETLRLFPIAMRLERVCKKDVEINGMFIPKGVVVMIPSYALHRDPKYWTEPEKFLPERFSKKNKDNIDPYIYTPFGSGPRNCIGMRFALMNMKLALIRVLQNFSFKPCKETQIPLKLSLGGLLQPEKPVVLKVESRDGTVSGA
Chain of Cytochrome P450 2D6 (Homo sapiens) (P10635 whole entry, looked up): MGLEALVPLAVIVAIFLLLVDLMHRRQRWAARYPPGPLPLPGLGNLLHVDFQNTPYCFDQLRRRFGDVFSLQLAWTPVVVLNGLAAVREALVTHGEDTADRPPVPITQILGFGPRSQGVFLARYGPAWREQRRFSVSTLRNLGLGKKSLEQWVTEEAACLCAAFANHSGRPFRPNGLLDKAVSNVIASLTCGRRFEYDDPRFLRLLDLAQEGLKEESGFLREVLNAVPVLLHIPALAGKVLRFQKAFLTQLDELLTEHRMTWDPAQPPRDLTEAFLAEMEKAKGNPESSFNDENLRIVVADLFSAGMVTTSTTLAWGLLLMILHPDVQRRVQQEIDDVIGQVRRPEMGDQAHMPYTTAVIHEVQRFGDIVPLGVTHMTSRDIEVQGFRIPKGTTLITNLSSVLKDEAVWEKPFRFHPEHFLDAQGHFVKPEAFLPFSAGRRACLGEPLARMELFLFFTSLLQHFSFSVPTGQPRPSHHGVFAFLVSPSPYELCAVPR
Chain of Cytochrome P450 2C9 (Homo sapiens) (P11712 whole entry, looked up): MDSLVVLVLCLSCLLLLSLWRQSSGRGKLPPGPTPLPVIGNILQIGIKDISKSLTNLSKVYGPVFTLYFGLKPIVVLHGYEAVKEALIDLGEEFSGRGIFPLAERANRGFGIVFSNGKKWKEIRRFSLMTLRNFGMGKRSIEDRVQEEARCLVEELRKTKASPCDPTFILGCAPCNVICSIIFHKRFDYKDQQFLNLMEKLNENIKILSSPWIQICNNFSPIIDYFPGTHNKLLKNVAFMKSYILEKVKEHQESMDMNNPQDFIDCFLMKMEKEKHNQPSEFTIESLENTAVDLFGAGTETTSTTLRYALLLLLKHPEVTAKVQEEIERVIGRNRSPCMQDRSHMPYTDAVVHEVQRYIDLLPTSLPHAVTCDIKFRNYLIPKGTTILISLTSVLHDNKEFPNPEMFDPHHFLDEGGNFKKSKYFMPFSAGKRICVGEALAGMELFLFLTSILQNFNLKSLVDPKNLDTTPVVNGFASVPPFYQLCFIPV

With `CC(C)(N=NC(C)(C)C(=N)N)C(=N)N`, the Potency entry in [1], in [3] and in test [4] was “inactive” in each case. The activity change, negative = inhibition in [2] was 23.6% [at 11.4 µM].
Turning to `C[C@@H](C(=O)O)c1ccc(N2Cc3ccccc3C2=O)cc1`, the Potency entry in [5] is “inactive”.
For the molecule `Cc1onc(-c2c(Cl)cccc2Cl)c1C(=O)N[C@H]1C(=O)N2[C@H]1SC(C)(C)[C@H]2C(=O)O`, the Potency entry in test [5] and in test [2] was “inactive” in each case.
Turning to `O[C@@](CCN1CCCC1)(c1ccccc1)C1CCCCC1`, the outcome in [6] was inactive. Moreover, the Potency in the test on 7G8 is 4.47 µM (active); in the test on DIV17 it was 3.22 µM (active). Moreover, the Potency entry in the test on CP335 and in the test on GB4 was “inactive” in each case.
In the case of `COC(=O)C1=C(C)NC(C)=C(C(=O)OC(C)C)[C@H]1c1cccc2nonc12`, the Potency in the test with 7G8 is 3.16 µM (active). Also, the Potency entry in the test with DFO2036 and with P93_24 was “inactive” throughout.
For `C[C@@H]1C[C@H]2[C@@H]3C[C@H](F)C4=CC(=O)C=C[C@@]4(C)[C@]3(F)[C@H](O)C[C@]2(C)[C@@]1(O)C(=O)CO`, the outcome in [6] was inactive. Further, the Potency result in the test on 7G8, with AA1029, with CP194, with CP203, in the test on CP211 and in the test on CP215 was “inactive” each time. The Potency entry in the test with CP335, with DFO2036, with DIV17, with GB4, in the test with P93_24 and with PC26 was “inactive” in each case. Further, the Potency entry in the test with TAB109 was “inactive”.
In the case of `C[C@@H]1O[C@H](O[C@@H]2\C=C/C=C\C=C/C=C\C[C@H](C)OC(=O)/C=C\[C@H]3O[C@@H]3C[C@H](O)C[C@]3(O)C[C@@H](O)[C@@H](C(=O)O)[C@H](C2)O3)[C@@H](O)[C@H](N)[C@@H]1O` (stereo in doubt), the outcome in test [6] was inactive. Besides, the Potency entry in the test with 7G8, in the test on AA1029, with CP194, with CP203, in the test with CP211 and in the test with CP215 was “inactive” each time. The Potency result with CP335, with DFO2036, in the test on DIV17, with GB4, with P93_24 and in the test on PC26 was “inactive” in each case. In the test on TAB109, the Potency result was “inactive”.
For `NS(=O)(=O)c1cc2c(cc1C(F)(F)F)N[C@H](Cc1ccccc1)NS2(=O)=O`, the Potency entry (in test [1]; with 7G8; in the test with AA1029; in the test with CP194; in the test with CP203; in the test on CP211) was “inactive” each time. The Potency entry in the test on CP215, in the test on CP335, with DIV17, in the test with GB4, in the test with P93_24 and in the test with PC26 was “inactive” in each case. Also, the Potency entry in the test with TAB109 was “inactive”. Besides, in test [6], the result was inactive.
In the case of `NC[C@@H]1O[C@@H](O[C@H]2[C@H](O)[C@H](O[C@@H]3O[C@H](CO)[C@@H](O)[C@H](N)[C@@H]3O)[C@@H](N)C[C@H]2N)[C@H](N)C[C@@H]1O`, the Potency entry with 7G8, in the test on AA1029, with CP194, in the test on CP203, in the test with CP211 and in the test with CP215 was “inactive” throughout. Besides, the Potency result in the test on CP335, with DFO2036, with DIV17, with GB4, with P93_24 and in the test with PC26 was “inactive” in each case. Also, the Potency result with TAB109 was “inactive”.
In the case of `COc1cc(OC)c2c(c1Cl)O[C@@]1(C2=O)[C@H](C)CC(=O)C[C@@H]1OC`, in test [1], the Potency entry is “inactive”.
As for `COc1c(O[C@H]2O[C@@H](CO)[C@@H](O)[C@@H](O)[C@@H]2O)cc2c(c1OC)-c1ccc(SC)c(=O)cc1[C@H](NC(C)=O)CC2`, in test [6], the outcome was inactive. The Potency entry in the test on 7G8, with AA1029, in the test with CP194, in the test on CP203, with CP211 and in the test on CP215 was “inactive” in each case. For the same molecule, the Potency entry with CP335, in the test on DFO2036, in the test on DIV17, with GB4, in the test with P93_24 and in the test on PC26 was “inactive” in each case. Moreover, the Potency result with TAB109 was “inactive”.
For `CCCC(=O)Nc1ccc(OC[C@@H](O)CNC(C)C)c(C(C)=O)c1`, the molecule was classed as inactive in test [6].

The record behind these values is PubChem BioAssay (NCATS).
